# Values joined by “and” are separate entries in the source; they are usually repeats but may differ in a detail not shown here. Equal entries are not always repeated. The campaign covered roughly 13,000 compounds. Fewer than 10 showed an effect of 50% or more. The list is a sample of the results.
# Tested on: Plasmodium falciparum
# Test: GSK_TCMDC: Inhibition of Plasmodium falciparum 3D7 LDH activity, using an LDH reporter assay. Test compounds present at 2uM
# Format: functional, organism-based
row,Compound,inhibition
1,c1ccc(-c2ccc(-c3csc(Nc4ccncc4)n3)cc2)cc1,3%
2,Cc1ccc2nc(C)cc(N/N=C/c3ccc([N+](=O)[O-])o3)c2c1,0%
3,O=C(Nc1ccsc1)Nc1cccc(-c2cccc(-c3nc4cc(F)ccc4[nH]3)c2)c1,2%
4,OCC(c1ccccc1)n1c(COc2ccc(Cl)cc2)nc2c(OCCCN3CCCCC3)cccc21 (centres undefined),0%
5,CCN1CCC(N(Cc2ccc(-c3ccc(C(F)(F)F)cc3)cc2)C(=O)Cn2c(CCc3cccc(F)c3F)cc(=O)c3c2CCCC3)CC1,0%
6,COc1ccc2c(NN=Cc3cccc(F)c3)ccnc2c1,0%
7,N#Cc1ccc(N2CCN(Cc3cccc(-c4ccc(-c5nc6cc(C(F)(F)F)ccc6[nH]5)cc4)c3)CC2)nc1,0%
8,Nc1nc(N)c2c(ccc3[nH]c(-c4ccccc4Cl)nc32)n1,0%
9,C=CCc1cccc(OC)c1OCCCON1C(=N)N=C(N)NC1(C)C,0%
10,CC(C)CCn1c(Sc2ccc(C#N)c([N+](=O)[O-])c2)nnc1-c1ccc(Cl)cc1,0%
11,Cc1n[nH]c2ccc(-c3ccc4nccc(N5CCC(N)CC5)c4c3)cc12,0%
12,CCOc1ccc2c(=NN=Cc3ccccc3F)cc(C)[nH]c2c1,0%
13,COc1cc(CN=C(S)NN=C(C)c2ccccn2)cc(OC)c1OC,0%
14,COc1ccc2c(c1)CC(C)(C)NC2CCCCCCCCC1NC(C)(C)Cc2cc(OC)ccc21 (centres undefined),0%
15,CCCC(=O)c1cnc2c(OCCCc3c[nH]cn3)cccc2c1Nc1c(C)cccc1C,3%
16,CC[C@H](N/C(=N\c1ccc(-c2ccccc2)cc1)Nc1ccc(C#N)cc1O)c1ccccc1,4%
17,COc1c(Br)cc(Br)cc1-c1ccc(CN2CC3CCC2CC3)[nH]1,0%
18,CCCCCCN1CCC(NCc2ccc(Cl)cc2)CC1,0%
19,COc1cc(NC(=O)c2sc(-c3ccc(Cl)cc3)cc2NC(=O)c2cccc(N(C)C)c2)ccc1OCCN1CCCC1,0%
20,CCN(C1CCCCC1)S(=O)(=O)c1ccc(OC)c(N2CCN(C(=O)C(Cl)(Cl)Cl)CC2)c1,3%
21,O=C(NCCCN1CCOCC1)c1cccc(Nc2nccc(Nc3ccc(Oc4ccccc4)cc3)n2)c1,0%
22,CCC(=O)N(c1ccccc1)C1CCN(CCCC(NC(=O)c2cc(C(F)(F)F)cc(C(F)(F)F)c2)c2ccc(Cl)c(Cl)c2)CC1 (centres undefined),0%
23,O=C(/C=C/c1ccc(-c2nc3ccc(Cl)cc3[nH]2)cc1)NC1CCN(Cc2ccccc2)CC1,0%

row,Compound,inhibition
1,CN(C)c1ccc(-c2csc(C(=O)NC3CCN(CCC(C)(C)C)C3)c2)cc1 (centres undefined),2%
2,NC(=O)c1cccc(C(=O)Nc2cccc(-c3cccc(-c4nc5cc(F)ccc5[nH]4)c3)c2)c1,1%
3,Cc1ccc(Cl)c2sc(N3CCN(C(=O)c4ccc([N+](=O)[O-])o4)CC3)nc12,0%
4,O=C(c1ccc([N+](=O)[O-])o1)N1CCN(c2nc3c(F)cc(F)cc3s2)CC1,0%
5,O=C(/C=C/c1ccc(I)cc1)NCCCCCN1CCC(c2c[nH]c3ccc(O)cc23)CC1,2%
6,CN1CCN(CC(=O)Nc2cccc(-c3ccc(-c4nc5cc(F)ccc5[nH]4)cc3)c2)CC1,6%
7,CCN(CC)CCN(CCN(CC)CC)c1ccc(-c2nc3cc(Cl)c(Cl)cc3[nH]2)cc1,2%
8,Cc1ccc(-c2nc3cc(C(=O)NC4CCC(N5CCCc6ccc(C#N)cc6C5)CC4)ccc3[nH]2)cc1 (centres undefined),0%
9,CN(CCc1ccccn1)Cc1ccc(-c2ccc(-c3nc4ccccc4[nH]3)s2)cc1,6%
10,CC(C)(C)OC(=O)NCc1ccc(Nc2nnc(-c3cccc(C(=O)NCCC(c4ccccc4)c4ccccc4)c3)o2)cc1,0%
11,FC(F)(F)c1ccc2[nH]c(-c3cccc(-c4ccc(CNCC5CCCO5)cc4)c3)nc2c1 (centres undefined),0%
12,NCC1CCCN1Cc1cccc(-c2ccc(-c3nc4cc(C(F)(F)F)ccc4[nH]3)s2)c1 (centres undefined),0%
13,O=c1sn(-c2csc3ccccc23)c2ccccc12,0%
14,COc1cc(NC(=O)C(c2ccc(Cl)cc2)C(C)C)cc(OC)c1 (centres undefined),0%
15,CC1(C)NC(N)=NC(=N)N1OCCCc1c(Cl)cccc1Cl,3%
16,Cn1cc(Br)c(-c2cccc(Nc3ccnc4cc(-c5nccs5)ccc34)c2)n1,0%
17,CC1(C)[C@H]2CC[C@@H](CNc3nc(NCCc4c[nH]cn4)nc(Nc4ccc(Oc5ccccc5)cc4)n3)[C@@H]1C2,3%
18,O=C(CC1NC(=O)c2ccccc21)Nc1ccc(-c2ccc(-c3nc4cc(C(F)(F)F)ccc4[nH]3)cc2)cc1 (centres undefined),0%
19,CC(C)CNCc1ccc(-c2cccc(-c3nc4ccccc4[nH]3)c2)cc1,0%
20,Cc1cc2ccccc2n1CC(=O)N1CC(C(=O)N2CCCCC2)Oc2ccccc21 (centres undefined),2%
21,CC1(C)CCC(C)(C)c2c1ccc(C1CCN(CCCCNC(=O)c3ccc(-c4ccc(C#N)cc4)cc3)CC1)c2O,7%
22,c1cc(-c2ccc(CN3CCN(c4ccncc4)CC3)cc2)cc(-c2nc3ccccc3[nH]2)c1,0%
23,FC(F)(F)c1ccc2[nH]c(-c3ccc(-c4ccc(CNCc5cnn(-c6ccccc6)n5)cc4)cc3)nc2c1,0%

row,Compound,inhibition
1,OCc1ccc(-c2cncc(Nc3cccc(Cl)c3)c2)cc1,0%
2,CNCCNCc1ccc(-c2ccc(-c3nc4cc(F)ccc4[nH]3)s2)cc1,2%
3,CC(C)CCNC(=N)Nc1ccc(OCCCCCOc2ccc(NC(=N)NCCC(C)C)cc2)cc1,6%
4,CCOC(=O)c1ccc(NC(=O)Nc2cccc(-c3cccc(-c4nc5cccc(C)c5[nH]4)c3)c2)cc1,0%
5,CC(=NNc1nc2ccccc2s1)c1ccccn1,0%
6,Cn1cccc1C(=O)C(=O)Nc1ccc(-c2ccc(-c3nc4cc(F)ccc4[nH]3)cc2)cc1,0%
7,COC(=O)c1cccc(CNCc2cccc(-c3cccc(-c4nc5cc(C(F)(F)F)ccc5[nH]4)c3)c2)c1,6%
8,COc1ccc2nccc(N/N=C/c3cccc([N+](=O)[O-])c3)c2c1,0%
9,CC(Cl)=CCc1c(C)nc2c(ccc3ccccc32)c1O,8%
10,Cc1cccc2nc(-c3ccc(-c4cccc(NC(=O)Nc5ccccc5)c4)cc3)[nH]c12,9%
11,CCOc1ccc2[nH]c(C)cc(=NN=Cc3cccc(F)c3)c2c1,0%
12,COc1ccc2nc3cc(Cl)ccc3c(NCCCCCCNc3c4ccc(Cl)cc4nc4ccc(OC)cc34)c2c1,0%
13,c1ccc(-c2ccc(CNCc3ccc(-c4cccc(-c5nc6ccccc6[nH]5)c4)cc3)s2)nc1,0%
14,CN(C)c1ccc(CN2CCCCC(NC(=O)c3cc(-c4ccccc4Cl)cs3)C2)cc1 (centres undefined),0%
15,N=C(N)Nc1ccc(CCc2ccc(NC(=N)N)cc2)cc1,0%
16,COc1ccc2nccc([C@@H](O)CN3CCC(NC(=O)/C=C/c4ccc5ccccc5n4)CC3)c2c1,1%
17,N#Cc1ccc(N/C(=N\c2ccc(-c3ccccc3)cc2)NCCc2c[nH]c3ccccc23)c(O)c1,6%
18,Cc1cccc2nc(-c3cccc(-c4ccc(CNCCNC(=O)c5ccnn5C)cc4)c3)[nH]c12,0%
19,NC1CCCN(Cc2ccc(-c3ccc(-c4nc5cc(F)ccc5[nH]4)s3)cc2)C1 (centres undefined),1%
20,COc1ccccc1CCNc1nc(C)cc(N[C@@H](Cc2ccccc2)C(=O)NCCOc2ccccc2)n1,4%
21,O=C(Cn1c(SCc2cccc(F)c2F)cc(=O)c2ccccc21)N(CCn1ccnc1)Cc1ccc(-c2ccc(C(F)(F)F)cc2)cc1,0%
22,O=C(Nc1ccc(Cn2ncc(N3CCCNCC3)c(Cl)c2=O)cc1)Nc1ccc(-c2ccccc2)cc1,0% and 8%
23,O=C(OCc1ccccn1)c1nc2ccccc2[nH]1,0%

row,Compound,inhibition
1,O=C(NCc1cccs1)[C@H](Cc1ccccc1)Nc1ccnc(NCCc2ccccc2)n1,0%
2,Cc1cc(N2CCCC2)nc(NC(=N)Nc2cccc(C(F)(F)F)c2)n1,1%
3,Cn1ncc2ccc(Nc3nccc(-c4ccc5c(c4)c(N)nn5C)n3)cc21,0%
4,Cn1c(Cc2ccccc2)nnc1Sc1ccc(C#N)c([N+](=O)[O-])c1,0%
5,O=C(NCCN1CCCC1)c1cccc(-c2ccc(-c3nc4cc(F)ccc4[nH]3)cc2)c1,0%
6,CCOc1ccc2nc3cc(NC(=O)c4ccco4)ccc3c(N)c2c1,0%
7,Cc1cccc2nc(-c3ccc(-c4cccc(CN5CCN(c6ccncc6)CC5)c4)s3)[nH]c12,6%
8,Cc1ccc(CN2CCN(Cc3cccc(NC(=O)c4cccs4)c3)CC2)cc1C,2%
9,CCN(CC)CCCC(C)Nc1c2ccccc2nc2c1ccc1ccccc12 (centres undefined),3%
10,CCOc1ccccc1NC(=O)C(Sc1nc(C)cc(C)c1C#N)c1ccccc1 (centres undefined),0%
11,O=C(/C=C/c1ccc(Cl)c(Cl)c1)NCCCCCN1CCC(CCNC(=O)Cc2ccc(Cl)cc2)CC1,0%
12,COc1ccc(CN2CCCN(Cc3cccc(NC(=O)c4ccc(Cl)c(Cl)c4)c3)CC2)cc1,5%
13,CCN(CCCN1CCCCC1)c1cc(C)nc(Nc2cccc(C(F)(F)F)c2C)n1,0%
14,COc1ccc2nc3cc(Cl)ccc3c(NCCCCNc3c4ccc(Cl)cc4nc4ccc(OC)cc34)c2c1,6%
15,CS(=O)(=O)NCCCNCc1cccc(-c2ccc(-c3nc4ccccc4[nH]3)s2)c1,6%
16,O=C(NCc1ccc(F)cc1)Nc1ccc(-c2cccc(-c3nc4cc(C(F)(F)F)ccc4[nH]3)c2)cc1,3%
17,O=C(Nc1cccc(C(F)(F)F)c1)c1ccc(S(=O)(=O)NCC2CCN(CC3CCCCC3)CC2)cc1,0%
18,N[C@@H](Cc1cc(I)c(Oc2ccc(O)c(C(=O)O)c2)c(I)c1)C(=O)O,0%
19,CC(C)CNCc1ccc(-c2ccc(CNC3CCN(Cc4ccccc4)CC3)cc2)cc1,4%
20,CC1(C)N=C(N)N=C(N)N1c1ccc(Cl)cc1,0%
